# The entries come from a sample that favours the strongest signals as a whole.
# Assays:
# Assay in all cases: glycan array binding signal (z-score within array); higher = stronger binding
# Settings in all cases: glycan notation: IUPAC condensed, linker removed
# [1] = test system: Fuc(a1-2)Gal6S(b1-4)Glc6S
# In short: (§1)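 The binding signal is a Z-score computed within each array and averaged over linkers. Arrays of the same protein sequence at different concentrations or buffers were also averaged together. Data originate from 3228 arrays in the Consortium for Functional Glycomics database, kept only where the protein sequence was available.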
# [2] = test system: Fuc(a1-2)Gal
# In short: as §1
# [3] = test system: Fuc(a1-2)[Gal(a1-3)]Gal(b1-3)GlcNAc
# In short: as §1
# [4] = test system: Fuc(a1-2)[GalNAc(a1-3)]Gal(b1-3)GlcNAc(b1-2)Man(a1-3)[Fuc(a1-2)[GalNAc(a1-3)]Gal(b1-3)GlcNAc(b1-2)Man(a1-6)]Man(b1-4)GlcNAc(b1-4)[Fuc(a1-6)]GlcNAc
# In short: as §1
# [5] = test system: Fuc(a1-2)[GalNAc(a1-3)]Gal(b1-4)GlcNAc(b1-2)Man(a1-3)[Fuc(a1-2)[GalNAc(a1-3)]Gal(b1-4)GlcNAc(b1-2)Man(a1-6)]Man(b1-4)GlcNAc(b1-4)GlcNAc
# In short: as §1
# [6] = test system: Fuc(a1-2)[Gal(a1-3)]Gal(b1-3)GlcNAc(b1-6)GalNAc
# In short: as §1
# [7] = test system: Fuc(a1-2)[Gal(a1-3)]Gal(b1-4)GlcNAc(b1-2)Man(a1-3)[Fuc(a1-2)[Gal(a1-3)]Gal(b1-4)GlcNAc(b1-2)Man(a1-6)]Man(b1-4)GlcNAc(b1-4)GlcNAc
# In short: as §1
# [8] = test system: Fuc(a1-2)[Gal(a1-3)]Gal(b1-4)[Fuc(a1-3)]Glc
# In short: as §1
# [9] = test system: Fuc(a1-2)[Gal(a1-4)]Gal(b1-4)GlcNAc
# In short: as §1
# [10] = test system: Fuc(a1-2)[GalNAc(a1-3)]Gal(b1-3)GalNAc(b1-3)Gal(a1-4)Gal(b1-4)Glc
# In short: as §1
# [11] = test system: Fuc(a1-2)[GalNAc(a1-3)]Gal(b1-4)GlcNAc(b1-2)Man(a1-3)[Fuc(a1-2)[GalNAc(a1-3)]Gal(b1-4)GlcNAc(b1-2)Man(a1-6)]Man(b1-4)GlcNAc(b1-4)[Fuc(a1-6)]GlcNAc
# In short: as §1
# [12] = test system: Fuc(a1-2)[Gal(a1-3)]Gal(b1-4)GlcNAc
# In short: as §1
# [13] = test system: Fuc(a1-2)[Gal(a1-3)]Gal(b1-4)[Fuc(a1-3)]GlcNAc
# In short: as §1
# [14] = test system: Fuc(a1-2)Gal6S(b1-4)Glc
# In short: as §1
# [15] = test system: Fuc(a1-2)[Gal(a1-3)]Gal(b1-3)GalNAc
# In short: as §1
# [16] = test system: Fuc(a1-2)[GalNAc(a1-3)]Gal(b1-3)GlcNAc(b1-2)Man(a1-3)[Fuc(a1-2)[GalNAc(a1-3)]Gal(b1-3)GlcNAc(b1-2)Man(a1-6)]Man(b1-4)GlcNAc(b1-4)GlcNAc
# In short: as §1
# [17] = test system: Fuc(a1-2)Gal6S(b1-3)GlcNAc
# In short: as §1
# [18] = test system: Fuc(a1-2)[Gal(a1-3)]Gal(b1-3)GlcNAc(b1-3)GalNAc
# In short: as §1
# [19] = test system: Fuc(a1-2)[GalNAc(a1-3)]Gal(b1-3)GalNAc(a1-3)[Fuc(a1-2)]Gal(b1-4)GlcNAc
# In short: as §1
# [20] = test system: Fuc(a1-2)[GalNAc(a1-3)]Gal(b1-3)GlcNAc
# In short: as §1
substance,measurement,setting,value
Actinohivin (Actinomycete K97),glycan array binding signal (z-score),[1],-0.121
same,glycan array binding signal (z-score),[2],-0.161
same,glycan array binding signal (z-score),[3],-0.173
same,glycan array binding signal (z-score),[4],0.857
same,glycan array binding signal (z-score),[5],-0.143
Epa22,glycan array binding signal (z-score),[6],-0.605
same,glycan array binding signal (z-score),[7],-0.038
same,glycan array binding signal (z-score),[8],-0.341
same,glycan array binding signal (z-score),[9],1.84
same,glycan array binding signal (z-score),[10],-0.54
AgI/II Vhelical-GFP (Streptococcus mutans),glycan array binding signal (z-score),[8],-0.293
same,glycan array binding signal (z-score),[4],-0.218
same,glycan array binding signal (z-score),[11],-0.212
"SiiE (Salmonella typhimurium), A0A0H3NVH0",glycan array binding signal (z-score),[12],-0.344
same,glycan array binding signal (z-score),[13],-0.019
LcI (Legionella pneumophila),glycan array binding signal (z-score),[14],-0.438
same,glycan array binding signal (z-score),[15],-0.622
same,glycan array binding signal (z-score),[16],-0.301
same,glycan array binding signal (z-score),[4],-0.427
"BambL (Burhholderia ambifaria), Q0B4G1",glycan array binding signal (z-score),[2],5.01
AgI/IIC123-GFP (Streptococcus mutans),glycan array binding signal (z-score),[17],4.98
same,glycan array binding signal (z-score),[18],-0.567
same,glycan array binding signal (z-score),[13],-0.047
same,glycan array binding signal (z-score),[19],-0.259
same,glycan array binding signal (z-score),[11],-0.549
"GspB (Streptococcus gordonii), Q939N5",glycan array binding signal (z-score),[3],-0.728
same,glycan array binding signal (z-score),[20],0.192

# — the supplement of paper PMC8728848
